A selection: hits, their analogues and other compounds. The true share with any hit is near 8.3%.
Marburg entry inh = blocks Marburg virus binding to or entry into cells | 1.8% of 300,000 active | AID 540276 | Marburg virus pseudotyped entry inhibition, cell reporter | Potency, µM (top dose mostly 37.8 µM), for the others: at the highest dose activity change, negative = inhibition, usual class: inhibitors; calls by dose curve; tested in HEK293 cells; further: potency means the concentration at half of the fitted maximal effect
FMDV inh = antivirals against foot and mouth disease virus | Potency, µM (highest dose often 57.9 µM), for inactives: top-dose activity change, negative = inhibition, usual class: inhibitors | AID 1159524 | FMDV antiviral cell-based qHTS | 1.2% of 410,000 active; calls by dose curve; tested in HEK293T cells; further: read-out not given here; potency means the concentration at half of the fitted maximal effect; nearly all actives have a fitted effect of over 45% in size
FBPA Giardia inh = Giardia lamblia aldolase inhibition. A8B2U2. purified Giardia FBPA. Potency, µM (top dose mostly 59.6 µM), for inactives: at the highest dose activity, negative = inhibition, hits mostly inhibitors. 0.71% of 290,000 active; further: potency means the concentration at half of the fitted maximal effect; nearly all actives have a fitted effect of over 55% in size
Target sequence (A8B2U2 whole entry, looked up): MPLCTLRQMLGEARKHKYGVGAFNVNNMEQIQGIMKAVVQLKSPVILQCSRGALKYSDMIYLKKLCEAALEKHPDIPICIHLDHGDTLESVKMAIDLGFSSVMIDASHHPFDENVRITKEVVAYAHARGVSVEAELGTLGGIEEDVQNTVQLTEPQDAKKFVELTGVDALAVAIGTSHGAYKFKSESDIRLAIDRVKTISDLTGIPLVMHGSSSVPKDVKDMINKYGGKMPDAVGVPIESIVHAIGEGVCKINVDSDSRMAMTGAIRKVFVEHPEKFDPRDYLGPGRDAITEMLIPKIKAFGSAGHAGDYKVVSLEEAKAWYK
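Giardia FBPA (40 nM reagent) was preincubated 10 min at RT with compound (up to 57.5 uM final), then substrate plus GAPDH/TPI/NAD/arsenate coupling system with diaphorase/resazurin was added; resorufin fluorescence (525/598 nm) was read after 20 min.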
HCMV antiviral = inhibitors of human cytomegalovirus | HFF cells, HCMV-luciferase reporter, 72 h; stronger effect = lower value | activity change, negative = inhibition, % at 57.5 µM | 4.5% of 410,000 active; in the data active means activity change below about -60%; inconclusive means no clear call, values can overlap the other calls; inactive means above about -39%
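Compounds were evaluated in HFFs infected with an HCMV luciferase reporter virus (MOI 1 PFU/cell). Luciferase in lysates collected 72 h post infection served as the replication measure.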
LASV entry inh = blocks Lassa virus binding to or entry into cells; Potency, µM (top dose mostly 37.9 µM), without a hit: at the top dose activity change, negative = inhibition, most hits filed as inhibitors; Lassa virus pseudotype entry inhibition, cell reporter; 1.2% of 300,000 active; calls by dose curve; tested in HEK293 cells; further: potency means the concentration at half of the fitted maximal effect; nearly all actives have a fitted effect of over 50% in size
HCV inhibitor = HCV inhibition; Potency, µM (highest dose often 41.8 µM), for inactives: at the highest dose activity change, negative = inhibition, most hits filed as inhibitors; Huh7.5.1 HCVcc-Cre infection, luciferase reporter, 44 h; 3.4% of 340,000 active; further: potency means the concentration at half of the fitted maximal effect
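A cell-based infection assay in which seeded cells (1,000 per well) receive test compound after 4 h, are inoculated with HCVcc-Cre at approximately 0.5 moi, and are incubated 44 h before luminescence detection.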
Numbers without * were called inactive; ? = inconclusive; nt = no result shown; ! = a repeat was not active; [ ] = dose if it differs, or a comment. Unless noted, the call rests on the fitted dose curve; in most records, active means well fitted curve in the direction sought with a large enough effect; inconclusive means small, poorly fitted or top-dose-only effect, or another doubt; inactive means no such curve, though single readings can be large; an effect the other way counts as inactive or inconclusive. On the % scale 0 is the no-effect control and ±100 the full control effect.

SMILES	Marburg entry inh	FMDV inh	FBPA Giardia inh	HCMV antiviral	LASV entry inh	HCV inhibitor
CC[C@H](C)[C@H](NC(=O)[C@H](CC(C)C)NC(=O)[C@@H](N)CO)C(=O)NCC(=O)N[C@@H](CCCCN)C(=O)N[C@H](C(=O)O)C(C)C	nt	nt	2.7%	nt	nt	nt
CC(C)C(=O)Nc1ccc(N2CCN(C(=O)c3cccs3)CC2)cc1	13.7%	-14.2%	-2.4%	96.9	4.4%	17.5%
c1cn(-c2ncnc3ccc(-c4ccoc4)cc23)cn1	nt	28.2µM*	5.7%	nt	nt	nt
CN(CC(=O)Nc1ccc(S(=O)(=O)N2CCCC2)cc1)Cc1ccc(Cl)cc1Cl	?	0.0%	1.7%	-35.7	?	?
Cc1cccc(CNc2ncncc2-c2ccccc2CN(C)C)c1	nt	-20.9%	7.3%	nt	nt	nt
O=C(Nc1n[nH]c2cc(-c3cc(F)ccc3F)ccc12)C1CC1	nt	nt	nt	nt	25µM*	nt
CCc1c(C#N)c(SCCC(=O)Nc2ccc(F)cc2)nc2c1C(=O)CC(C)(C)C2	?	28.2µM*	2.0%	-96.2*	?	11.2µM*
C(C#CCCCCCCCCC[n+]1ccccc1)#CCCCCCCCCC[n+]1ccccc1	2.51µM*	17.8µM*	6.4%	nt	?	?
CC(C)c1ccc(/C=N/Nc2cc(N3CCOCC3)nc(N3CCOCC3)n2)cc1	?	-23.6%	-2.7%	-38.4	?	?
CC(C)N1CCc2c(sc(NC(=O)c3cc(-c4cccs4)nc4ccccc34)c2C(N)=O)C1	?	?	-8.1%	nt	?	10µM*
Cc1nc2ccn(Cc3ccco3)c(=O)c2cc1C(=O)NCc1ccc(Cl)cc1	nt	-2.8%	nt	-38.4	?	nt
O=C(Nc1nc(-c2ccc(S(=O)(=O)N3CCOCC3)cc2)cs1)c1ccccc1	3.98µM*	14.1µM*	nt	-91.5*	?	7.94µM*
CCOc1cc(/C=N/NC(=O)c2cccc([N+](=O)[O-])c2)ccc1OS(=O)(=O)c1ccccc1	?	-16.4%	nt	-8.9	?	8.91µM*
O=S1(=O)CCOC[C@H](c2ccccc2)N1Cc1cccc(Cl)c1	nt	0.0%	-2.2%	-79.8*	nt	-2.6%
CCN(CC)CC(=O)Nc1sc(C)cc1C(=O)c1ccccc1	?	-27.0%	9.4%	0.2	-10.8%	8.91µM*
COc1ccccc1NC(=O)c1cc(-c2ccc(C)o2)nc2ccccc12	?	-17.5%	3.2%	-71.5*	2.4%	-1.6%
COc1ccc(-n2c(-c3ccc(Cl)cc3)c[n+]3c2CCc2ccccc2-3)cc1	11.2µM*	?	2.3%	-98.7*	?	-4.2%
COc1ccc(CNc2nc(NCc3ccc(OC)cc3)n(C(=O)c3ccccc3[N+](=O)[O-])n2)cc1	4.8%	20.7%	-17.6%	-31.4	4.11µM*	?
CC(C)C1CC(CCNCc2ccc(N(C)C)cc2)(c2ccccc2)CCO1 (stereo not drawn)	?	-23.3%	4.7%	?	?	11.2µM*
CC(C)C[C@@H](CC(=O)N[C@@H](CCC(=O)O)CC(=O)O)NC(=O)[C@@H]1CNCC[C@H]1NC(=O)C[C@@H](NC(=O)C[C@H](Cc1ccccc1)NC(=O)[C@@H]1CCCC[C@H]1N)C(C)C	nt	nt	-23.7%	nt	nt	nt
CCS(=O)(=O)c1nc(S(=O)(=O)c2ccc(Cl)cc2)c(NCc2ccc(Cl)cc2)s1	-5.3%[46.1 µM]	3.5%	nt	-9.1	5.0%[46.1 µM]	nt
COc1ccc(-c2nnc3n2N=C(c2ccccc2OC)CS3)c(OC)c1	nt	nt	-1.9%	nt	nt	nt
CCn1cc([N+](=O)[O-])c(C(=O)N2N=C3/C(=C/c4cccs4)CCCC3C2c2cccs2)n1 (stereo not drawn)	-27.7%	-13.3%	1.3%	42.8	?	10µM*
COc1ccc(-c2n[nH]c(=S)n2/N=C/C=C\c2ccccc2OC)cc1	-21.0%	9.8%	24.1%	-0.6	?	?
CN1CCN(CCC(=O)N2c3ccccc3Sc3ccc(C(F)(F)F)cc32)CC1	?	nt	?	-27.3	-7.6%	5.62µM*
SMILES	Marburg entry inh	FMDV inh	FBPA Giardia inh	HCMV antiviral	LASV entry inh	HCV inhibitor
Cc1ccc(C(=O)Nc2ccon2)cc1S(=O)(=O)N1CCCCCC1	7.8%	15.1%	-4.1%	-100.7*	0.8%	?
CC(=O)c1ccc2cccc3c2c1N=CN3C	5.1%	nt	?	-62.8*	-0.8%	-9.8%
COc1ccc(-c2csc(N(CCCN(C)C)C(=O)c3ccc(C)cc3)n2)cc1	?	11.0%	-22.2%	-22.1	-0.4%[46.1 µM]	25.1µM*
NCC[C@H](O)C(=O)N[C@H]1C[C@@H](N)[C@@H](O[C@H]2O[C@@H](CN)[C@@H](O)[C@@H](O)[C@@H]2O)[C@@H](O)[C@@H]1O[C@H]1O[C@@H](CO)[C@@H](O)[C@@H](N)[C@@H]1O	nt	nt	0.7%[21.7 µM]	nt	nt	nt
COc1ccc(-c2cc(C#N)nc(Cl)n2)cc1	?	?	4.7%	-36.8	-15.6%	?
Cn1sc2ccccc2c1=O	nt	0.0%	nt	-0.9	nt	nt
O=C(Nc1ccccc1F)c1ccc(Cn2nc(N3CCN(c4ccccc4)CC3)ccc2=O)o1	nt	-22.5%	nt	?	?	nt
COc1ccc(C)cc1NC(=O)c1ccc2nc(Cc3ccccc3)oc2c1	nt	-0.3%	nt	-22.5	-12.8%[46.1 µM]	nt
Cc1nn(-c2nc3ccccc3[nH]2)c(N)c1-c1ccc(Cl)cc1	?	-3.5%	-13.0%	-67.7*	-10.8%	-18.5%
CCCN1C(=O)C[C@H](S(=O)(=O)c2ccccc2)[C@H]1c1ccccc1	nt	nt	nt	-14.3	nt	nt
COCCn1c(=O)c(-c2ccc(Cl)cc2)nc2cnc(Oc3cccc(Cl)c3)nc21	nt	-13.5%	-1.3%	nt	nt	nt
Cc1cc(C)c2nc(N3CCCC(C(=O)NCc4ccccc4F)C3)sc2c1 (stereo not drawn)	7.9%[46.1 µM]	-3.6%	nt	3.9	nt	nt
CCOC(=O)c1cnc(-n2nc(C)cc2C)nc1NC1CCCCC1	6.31µM*	10µM*	-0.2%	-86.5*	?	5.62µM*
CCOc1ccc(-c2cc(-c3nc(-c4cc(OC)c(OC)c(OC)c4)no3)[nH]n2)cc1	nt	0.0%	nt	-8.6	-3.9%[46.1 µM]	nt
COc1cccc(-c2csc(N3CCN(C(=S)Nc4cccc(C)c4)CC3)n2)c1	nt	-22.5%	-12.3%	-67.1*	nt	?
O=C(Cc1c[nH]c2ccccc12)N1CCC(n2c(C3CCCO3)nc3cc(C(F)(F)F)ccc32)CC1 (stereo not drawn)	nt	-5.8%	nt	nt	nt	nt
N/C(Cc1ccc(Cl)cc1)=N\OC(=O)Cc1ccc([N+](=O)[O-])cc1	4.5%	-8.6%	-13.9%	-12.8	?	21.4%
COc1ccc(N2CCN(CCCn3c(=S)[nH]c4ncccc4c3=O)CC2)cc1	4.11µM*	18.4%	-5.6%	?	?	-5.4%
COc1ccc(CNc2cc(-c3ccccc3C)ncn2)c(OC)c1	nt	1.8%	3.4%	nt	nt	nt
CCCCOc1ccc(C(=O)Nc2ccc3c(c2)N(C(C)=O)CCC3)cc1	nt	3.16µM*	nt	?	5.6%[46.1 µM]	nt
COc1cc2nc(N(C)C)c(CNCc3cccc4ccccc34)cc2c(OC)c1OC	nt	-24.1%	nt	nt	nt	nt
Cc1[nH]c2ccc3ccccc3c2c(=O)c1C/C=C/Cl	-14.1%	-2.9%	3.3%	-89.1*	19.7%	?
O=c1c2ccccc2c(-c2ccc(O)cc2)nn1-c1cccc(C(F)(F)F)c1	?	39.8µM*	-3.3%	?	?	?
